Experiment [1] can be described thus: qHTS assay to identify small molecule agonists of the androgen receptor (AR) signaling pathway in the presence of an antagonist - cell viability counter screen (AID 1259379). Further: nearly all actives have a fitted effect of over 25% in size. Further: potency means the concentration at half of the fitted maximal effect. A digest of the protocol: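 Each compound was tested at 15 concentrations on MDA-kb2 cells in the presence of 3.0uM nilutamide. Viability was measured by CellTiter-Fluor fluorescence after a 16 hr incubation at 37C in a CO2-free atmosphere.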
A general note: qHTS replaces the single test concentration by a dilution series.

The nature of experiment [2]: qHTS assay to identify small molecule agonists of the estrogen receptor beta (ER-beta) signaling pathway - cell viability counter screen (AID 1259380). Further: nearly all actives have a fitted effect of over 30% in size. Further: potency means the concentration at half of the fitted maximal effect. In short, it runs like this:
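Compounds dissolved in DMSO were pin-transferred onto ER-beta-UAS-bla HEK293T cells that had settled 6 hr, and exposure ran 16 hr at 37C. Following the reporter read, CellTiter-Glo luminescence after 30 min at room temperature indicated cytotoxicity.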

Experiment [3] can be described thus: qHTS assay to identify small molecule antagonists of the estrogen receptor beta (ER-beta) signaling pathway - cell viability counter screen (AID 1259382). Further: nearly all actives have a fitted effect of over 55% in size. Further: potency means the concentration at half of the fitted maximal effect. A digest of the protocol:
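CellTiter-Glo ATP luminescence measured after the LiveBLAzer read in the same wells; ER-beta-UAS-bla HEK293T cells, 16 hr compound treatment with 1nM 17-beta-estradiol agonist at 37C, 5% CO2.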

Experiment [4] is described as follows: qHTS assay to identify small molecule agonists of the estrogen receptor alpha (ER-alpha) signaling pathway in the presence of an antagonist - cell viability counter screen (AID 1259386).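 Further: series mostly up to about 92 µM; cells exposed to compounds for 22 h at 37 °C before the viability read; nearly all actives have a fitted effect of over 30% in size.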 A digest of the protocol: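 Using estrogen-depleted VM7Luc4E2 cells, the 15-concentration compound series was applied together with 10.0nM ICI-182,780 and incubated 22hr at 37C/5% CO2. Cell viability was then scored by CellTiter-Fluor.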

The target of experiment [5] is Progesterone receptor (Homo sapiens) (UniProt P06401). The experiment is described as follows: qHTS assay to identify small molecule agonists of the progesterone receptor (PR) signaling pathway (AID 1346784; calls by dose curve; further: nearly all actives have a fitted effect of over 30% in size; further: potency means the concentration at half of the fitted maximal effect). In short, it runs like this: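 Using charcoal-stripped serum (2%) to limit endogenous steroids, PR-UAS-bla HEK 293T cells received compounds for 16 hr at 37C after 6 hr plating; beta-lactamase FRET fluorescence was recorded following 2 hr substrate loading at room temperature.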

The target is the same in experiment [6]. In words: qHTS assay to identify small molecule antagonists of the progesterone receptor (PR) signaling pathway (AID 1346795; active means well fitted inhibition curve with a large enough effect in the signal ratio in the repeat runs, not every such curve was filed as active; the % refers to the signal ratio; further: potency means the concentration at half of the fitted maximal effect). A digest of the protocol:
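Inhibition of R5020-induced (1 nM final) beta-lactamase reporter signal in PR-UAS-bla HEK293T cells was scored by FRET fluorescence after overnight (16 hr) compound treatment.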

Experiment [7] in a line: qHTS assay to identify small molecule antagonists of the progesterone receptor (PR) signaling pathway - cell viability counter screen (AID 1346798). Further: series mostly up to about 92 µM; nearly all actives have a fitted effect of over 50% in size. A digest of the protocol: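 ATP content as viability readout: CellTiter-Glo luminescence, 30 min room temperature, in PR-UAS-bla HEK293T cells after 16 hr compound/R5020 treatment at 37C and 5% CO2.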
Experiment [8] in a line: qHTS assay to identify small molecule agonists of the progesterone receptor (PR) signaling pathway - cell viability counter screen (AID 1346799; calls by dose curve; further: nearly all actives have a fitted effect of over 45% in size; further: potency means the concentration at half of the fitted maximal effect). In short, it runs like this: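 Cytotoxicity in PR-bla HEK293T cells: 16 h compound, 37C; CellTiter-Glo added post-FRET read; luminescence after 30 min RT.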
Experiment [9] can be described thus: qHTS assay to identify small molecule antagonists of the TGF-beta/Smad signaling pathway - cell viability counter screen (AID 1346824). Further: nearly all actives have a fitted effect of over 50% in size. In short, it runs like this:
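SBE-bla HEK 293T cells, incubated overnight, then compound plus 0.25 ng/mL TGF-beta1 (stock added) for 5 hr at 37 C. Viability was read in the same wells by CellTiter-Glo luminescence after 30 min at room temperature.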

Experiment [10] can be described thus: qHTS assay to identify small molecule agonists of the TGF-beta/Smad signaling pathway - cell viability counter screen (AID 1346829). Further: top concentration of the series differs between compounds; nearly all actives have a fitted effect of over 45% in size. A digest of the protocol:
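Luminescence from CellTiter-Glo, read after a 30 min room-temperature incubation, gives cell viability of SBE-bla HEK 293T cells treated 5 hr with compounds at 37 C.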

The nature of experiment [11]: qHTS assay to identify small molecule agonists of the TGF-beta/Smad signaling pathway (AID 1346859; active means well fitted activation curve with a large enough effect in the signal ratio in the repeat runs, not every such curve was filed as active; the % refers to the signal ratio; further: series mostly up to about 77 µM). In short, it runs like this: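 Stable Smad binding element-beta-lactamase HEK 293T cells; 5 hr compound exposure at 37 C under 5% CO2; 2 hr room-temperature substrate step; fluorescence excited at 405 nm, collected at 460 nm and 530 nm.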
Experiment [12] can be described thus: Human pregnane X receptor (PXR) small molecule agonists, qHTS cell viability counter screen (AID 1346977). Further: nearly all actives have a fitted effect of over 50% in size. Further: potency means the concentration at half of the fitted maximal effect. In short, it runs like this:
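Readout is CellTiter-Fluor fluorescence from PXR-Luc HepG2 cells. Plated cells rested 5hr, then were treated with compounds for 24hr at 37C and 5% CO2, with reagent present during the last hour.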

For experiment [13], the target named is Thyrotropin-releasing hormone receptor (Homo sapiens) (UniProt P34981). The experiment is described as follows: qHTS assay to identify small molecule antagonists of the thyrotropin-releasing hormone receptor (TRHR) signaling pathway (AID 1346877; active means well fitted inhibition curve with a large enough effect in the repeat runs, not every such curve was filed as active; further: potency means the concentration at half of the fitted maximal effect). A digest of the protocol: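 Calcium signal in dye-loaded TRHR/HEK293 cells; compounds added 5 min before TRH (1 nM final); fluorescence monitored 3 min at 1 s steps.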

The target is the same in experiment [14]. The experiment is described as follows: qHTS assay to identify small molecule agonists of the thyrotropin-releasing hormone receptor (TRHR) signaling pathway (AID 1346891; calls by dose curve; further: potency means the concentration at half of the fitted maximal effect;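 on activation: HEK293 cells expressing TRHR with calcium dye readout; series mostly up to about 58 µM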). In short, it runs like this: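 In 1536-format, 1500 TRHR-Hek293 cells per well grew 18 h, took up calcium dye for 2 h at 37 °C, received compound, and were read kinetically; 15-point titrations, triplicates.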

Experiment [15] is described as follows: qHTS assay to identify small molecule agonists or antagonists of the thyroid stimulating hormone receptor (TSHR) signaling pathway - wild type cell line counter screen (AID 1259384; calls by dose curve). In short, it runs like this: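 Wild-type Hek293 cells, 800/well, 18 h at 37C, then compound with Ro20-1724 for 30 min RT. cAMP by HTRF (cAMP-d2/anti-cAMP cryptate), 1 h RT, fluorescence read. 15 concentrations, triplicates.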

For experiment [16], the target named is Thyrotropin receptor (Homo sapiens) (UniProt P16473). The experiment is described as follows: qHTS assay to identify small molecule antagonists of the thyroid stimulating hormone receptor (TSHR) signaling pathway (AID 1259385; calls by dose curve; further: nearly all actives have a fitted effect of over 20% in size). In short, it runs like this:
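TSHR-HEK293 cells (800/well) plated 18 h, then compounds with Ro20-1724 and TSH at 1.5 ng/mL final, 30 min at room temperature. cAMP quantified by HTRF (cAMP-d2/anti-cAMP-cryptate, 1 h); 15 concentrations in triplicate.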

Where “and” joins values, the source holds several entries; their conditions need not be identical. Identical values can stand only once. Records with an inconclusive call do not appear. More than one record can exist for a structure, and the calls need not agree. Calls of active or inactive are those of the source. Unless noted, the call rests on the fitted dose curve; in most records, active means well fitted curve in the direction sought with a large enough effect in the repeat runs; inconclusive means weak or mixed curves; inactive means no such curve, though single readings can be large; an effect the other way counts as inactive or inconclusive.
On the % scale 0 is the no-effect control and ±100 the full control effect.

Sequence of Thyrotropin receptor (Homo sapiens) (P16473 whole entry, looked up): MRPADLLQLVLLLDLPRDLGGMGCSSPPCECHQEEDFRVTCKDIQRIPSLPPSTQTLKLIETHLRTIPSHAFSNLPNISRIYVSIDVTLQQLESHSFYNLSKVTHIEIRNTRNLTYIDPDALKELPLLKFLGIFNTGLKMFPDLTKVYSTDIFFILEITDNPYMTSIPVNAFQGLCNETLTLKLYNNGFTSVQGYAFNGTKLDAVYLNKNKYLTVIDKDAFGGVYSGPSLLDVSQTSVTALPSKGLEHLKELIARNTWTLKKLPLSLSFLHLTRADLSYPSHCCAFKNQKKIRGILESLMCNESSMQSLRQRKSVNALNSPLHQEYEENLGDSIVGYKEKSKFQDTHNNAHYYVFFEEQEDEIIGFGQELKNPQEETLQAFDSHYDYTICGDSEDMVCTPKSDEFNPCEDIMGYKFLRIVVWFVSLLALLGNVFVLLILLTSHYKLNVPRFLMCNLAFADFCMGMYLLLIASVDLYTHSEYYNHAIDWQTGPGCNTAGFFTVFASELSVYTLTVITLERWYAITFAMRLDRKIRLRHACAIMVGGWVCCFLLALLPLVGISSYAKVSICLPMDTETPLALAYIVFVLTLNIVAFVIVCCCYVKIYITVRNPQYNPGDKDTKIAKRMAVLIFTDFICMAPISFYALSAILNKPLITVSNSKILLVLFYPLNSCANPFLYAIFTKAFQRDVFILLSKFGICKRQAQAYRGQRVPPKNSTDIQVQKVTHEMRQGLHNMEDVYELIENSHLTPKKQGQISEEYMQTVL
Sequence of Thyrotropin-releasing hormone receptor (Homo sapiens) (P34981 whole entry, looked up): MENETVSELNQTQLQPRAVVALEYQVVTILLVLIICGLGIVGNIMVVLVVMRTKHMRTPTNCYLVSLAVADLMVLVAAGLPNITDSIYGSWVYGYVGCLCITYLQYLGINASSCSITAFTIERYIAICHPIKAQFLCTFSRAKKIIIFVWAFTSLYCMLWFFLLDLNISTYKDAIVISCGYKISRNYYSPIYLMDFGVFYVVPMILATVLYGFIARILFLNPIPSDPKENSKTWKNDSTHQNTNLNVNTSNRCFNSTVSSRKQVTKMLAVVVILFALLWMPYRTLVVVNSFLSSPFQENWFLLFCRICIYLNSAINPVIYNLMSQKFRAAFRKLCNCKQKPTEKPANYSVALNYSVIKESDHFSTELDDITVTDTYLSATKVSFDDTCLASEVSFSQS
Sequence of Progesterone receptor (Homo sapiens) (P06401 whole entry, looked up): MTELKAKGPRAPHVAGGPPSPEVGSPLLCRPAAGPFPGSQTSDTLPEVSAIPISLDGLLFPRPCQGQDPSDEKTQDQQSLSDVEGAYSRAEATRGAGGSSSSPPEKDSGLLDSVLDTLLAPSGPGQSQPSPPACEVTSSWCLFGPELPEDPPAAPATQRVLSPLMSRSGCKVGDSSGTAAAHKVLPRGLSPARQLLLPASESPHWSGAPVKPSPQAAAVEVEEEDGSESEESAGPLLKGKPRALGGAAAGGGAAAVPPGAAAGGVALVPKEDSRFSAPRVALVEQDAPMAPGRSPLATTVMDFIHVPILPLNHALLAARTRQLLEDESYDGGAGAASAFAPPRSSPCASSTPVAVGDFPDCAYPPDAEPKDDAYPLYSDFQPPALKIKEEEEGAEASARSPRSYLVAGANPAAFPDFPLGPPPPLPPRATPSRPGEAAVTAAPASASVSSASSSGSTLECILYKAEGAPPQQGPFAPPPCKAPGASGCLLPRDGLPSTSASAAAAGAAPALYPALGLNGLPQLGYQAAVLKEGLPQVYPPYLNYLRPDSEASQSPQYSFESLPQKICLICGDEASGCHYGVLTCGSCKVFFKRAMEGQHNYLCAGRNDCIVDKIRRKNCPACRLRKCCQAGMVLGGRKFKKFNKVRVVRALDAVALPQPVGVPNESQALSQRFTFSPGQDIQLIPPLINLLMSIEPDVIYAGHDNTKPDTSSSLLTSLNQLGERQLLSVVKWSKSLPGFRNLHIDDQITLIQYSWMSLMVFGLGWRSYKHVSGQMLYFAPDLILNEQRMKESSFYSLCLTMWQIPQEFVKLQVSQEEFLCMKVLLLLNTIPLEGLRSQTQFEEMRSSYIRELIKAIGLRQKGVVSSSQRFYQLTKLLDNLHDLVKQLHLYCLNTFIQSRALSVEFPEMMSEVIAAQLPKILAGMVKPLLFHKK

`CCCC[n+]1ccccc1C`: the Potency result in [1], in experiment [2], in [3], in [4], in experiment [5] and in experiment [6] was “inactive” in each case. Besides, the Potency result in experiment [7], in [8], in experiment [9], in [10], in experiment [11] and in experiment [12] was “inactive” in each case.
For `O=C(O)c1ccccc1O`, the Potency result in [1], in experiment [2], in experiment [3], in [4], in experiment [5] and in experiment [6] was “inactive” throughout. Besides, the Potency result in experiment [7], in experiment [8], in [9], in [10], in [11] and in experiment [12] was “inactive” each time.
For the molecule `CCCCCCCCCCCCn1cc[n+](C)c1`, the Potency result in experiment [5] and in experiment [11] was “inactive” throughout. The Potency in experiment [6] is 27.5 µM (active) [middle of 4 runs].
Turning to `CCCCn1cc[n+](C)c1`, the Potency entry in experiment [1], in experiment [2], in experiment [3], in experiment [4], in experiment [7] and in [8] was “inactive” throughout. Besides, the Potency entry in [9], in experiment [10], in experiment [11] and in [12] was “inactive” throughout.
Regarding `CCCCCCCCCCCCOS(=O)(=O)O`, the Potency result in experiment [1], in experiment [4], in experiment [5], in experiment [6], in experiment [7] and in experiment [9] was “inactive” each time. The Potency result in [10], in experiment [11] and in [12] was “inactive” in each case. Besides, the Potency is 54.5 µM (active) and inactive in experiment [3]; “inactive and 27.3 µM (active)” in experiment [8].
For the molecule `CC[N+]1(C)CCCC1`, the Potency result in experiment [1] was “inactive and 61.3 µM (active)”; in experiment [5], 19.8 µM (active) and inactive. In addition, the Potency entry in experiment [2], in experiment [3], in experiment [4], in [6], in experiment [7] and in experiment [8] was “inactive” in each case. For the same molecule, the Potency entry in [9], in [10], in [11] and in experiment [12] was “inactive” throughout.
As to `CCCC[n+]1ccc(C)cc1`, the Potency result in [1], in experiment [4], in experiment [10] and in experiment [11] was “inactive” in each case. Moreover, the Potency result is “inactive and 60.8 µM (active)” in experiment [2]; “inactive and 60.8 µM (active)” in experiment [3]; “inactive and 60.8 µM (active)” in experiment [8]; “inactive and 24 µM (active)” in experiment [13]; “inactive and 15.5 µM (active)” in experiment [14]; “inactive and 6.12 µM (active)” in experiment [12].
Take `Oc1cccc2cccnc12`: the Potency in [1] is 6.14 µM (active) and 9.69 µM (active) and inactive; in experiment [2], 1.38 µM (active) and 1.22 µM (active) and inactive; in experiment [6], 4.6 µM (active) and inactive; in experiment [8], 770 nM (active) and inactive. The Potency entry in experiment [3], in experiment [4], in experiment [5], in experiment [9], in [10] and in [11] was “inactive” in each case.
For `COP(=O)(OC)C(O)C(Cl)(Cl)Cl` (stereo unspecified), the Potency entry in experiment [1], in experiment [2], in [3], in experiment [15], in experiment [16] and in experiment [4] was “inactive” in each case. Besides, the Potency result in experiment [5], in [7], in experiment [8], in experiment [9], in experiment [10] and in experiment [11] was “inactive” each time. Moreover, the Potency result in [13], in [14] and in experiment [12] was “inactive” throughout.
Turning to `COc1ccccc1N`, the Potency entry in [1], in experiment [2], in [3], in [4], in [5] and in experiment [6] was “inactive” throughout. In addition, the Potency entry in [7], in experiment [8], in experiment [9], in experiment [10], in experiment [11] and in experiment [13] was “inactive” each time. For the same molecule, the Potency entry in experiment [14] and in [12] was “inactive” throughout.
With `CCC[N+]1(C)CCCC1`, the Potency entry in experiment [1], in [2], in [3], in [4], in [5] and in experiment [6] was “inactive” throughout. Besides, the Potency result in experiment [7], in experiment [8], in experiment [9], in experiment [10], in [11] and in experiment [12] was “inactive” each time.

Source of the values: PubChem BioAssay (Tox21).
